Laboratory results: the supplement of paper PMC10849652
Targets with a hit are over-represented here; the source holds about 8,800 in all. About 0.5% of all pairs of compound and target were hits.

Legend:
Experiment in all cases: log2 fold change, soluble protein after heating vs DMSO (PISA); higher = thermal stabilisation; K562 lysate, 10 uM; active = over 0.2 and 3.5 SD of the protein, either way, in both replicates (recomputed)
alvocidib = compound: CN1CC[C@H](c2c(O)cc(O)c3c(=O)cc(-c4ccccc4Cl)oc23)[C@H](O)C1 [alvocidib]
Method in brief: (§1)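 Values give the log-two fold change in thermal stability against solvent controls, from duplicates. Crude K562 extract at 1 mg/mL protein, made by dounce homogenisation in PBS pH 7.4 with 1 mM MgCl2, was treated with 10 μM compound for 30 min. After 3 min heating across 48°C-58°C, aliquots were pooled, adjusted to 0.5% NP-40 at 4°C and centrifuged at 21,000xg for 90 min. The supernatant was measured by TMTpro 16plex LC-MS/MS with channel sums equalised.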

Tubastatin A = compound: CN1CCc2c(c3ccccc3n2Cc2ccc(C(=O)NO)cc2)C1 [Tubastatin A]
Method in brief: as §1

[1] = compound: CNC(=O)C1=CC=CC=C1NC2=NC(=NC=C2Cl)NC3=C(C=C(C=C3)N4CCOCC4)OC
Method in brief: as §1

defactinib = compound: CNC(=O)c1ccc(Nc2ncc(C(F)(F)F)c(NCc3nccnc3N(C)S(C)(=O)=O)n2)cc1 [defactinib]
Method in brief: as §1

[2] = compound: CNc1nc(-c2ccc3c(N)n[nH]c3c2)cc(N2C[C@@H](C(=O)NC3CCCCC3)CC[C@H]2C)n1
Method in brief: as §1

encorafenib = compound: COC(=O)N[C@@H](C)CNc1nccc(-c2cn(C(C)C)nc2-c2cc(Cl)cc(NS(C)(=O)=O)c2F)n1 [encorafenib]
Method in brief: as §1

[3] = compound: COC(=O)[C@H](CCSC)NC(=O)C1=C(C=C(C=C1)NC[C@H](CS)N)C2=CC=CC=C2
Method in brief: as §1

alisertib = compound: COc1cc(Nc2ncc3c(n2)-c2ccc(Cl)cc2C(c2c(F)cccc2OC)=NC3)ccc1C(=O)O [alisertib]
Method in brief: as §1

[4] = compound: COc1cc2nc(-c3cc(F)ccc3O)nc(N[C@@H]3CNC[C@H]3C(C)(C)O)c2cc1OC
Method in brief: as §1

gefitinib = compound: COc1cc2ncnc(Nc3ccc(F)c(Cl)c3)c2cc1OCCCN1CCOCC1 [gefitinib]
Method in brief: as §1

lapatinib = compound: CS(=O)(=O)CCNCc1ccc(-c2ccc3ncnc(Nc4ccc(OCc5cccc(F)c5)c(Cl)c4)c3c2)o1 [lapatinib]
Method in brief: as §1

pictilisib = compound: CS(=O)(=O)N1CCN(Cc2cc3nc(-c4cccc5[nH]ncc45)nc(N4CCOCC4)c3s2)CC1 [pictilisib]
Method in brief: as §1

crizotinib = compound: C[C@@H](Oc1cc(-c2cnn(C3CCNCC3)c2)cnc1N)c1c(Cl)ccc(F)c1Cl [crizotinib]
Method in brief: as §1

[5] = compound: C[C@H](C1=CC=C(C=C1)C(=O)NC2=C3C=CNC3=NC=C2)N
Method in brief: as §1

duvelisib = compound: C[C@H](Nc1ncnc2nc[nH]c12)c1cc2cccc(Cl)c2c(=O)n1-c1ccccc1 [duvelisib]
Method in brief: as §1

gandotinib = compound: Cc1cc(Nc2cc(CN3CCOCC3)c3nc(C)c(Cc4ccc(Cl)cc4F)n3n2)n[nH]1 [gandotinib]
Method in brief: as §1

tozasertib = compound: Cc1cc(Nc2cc(N3CCN(C)CC3)nc(Sc3ccc(NC(=O)C4CC4)cc3)n2)n[nH]1 [tozasertib]
Method in brief: as §1

doramapimod = compound: Cc1ccc(-n2nc(C(C)(C)C)cc2NC(=O)Nc2ccc(OCCN3CCOCC3)c3ccccc23)cc1 [doramapimod]
Method in brief: as §1

bafetinib = compound: Cc1ccc(NC(=O)c2ccc(CN3CC[C@H](N(C)C)C3)c(C(F)(F)F)c2)cc1Nc1nccc(-c2cncnc2)n1 [bafetinib]
Method in brief: as §1

[6] = compound: Cc1cccc(CC(=O)N2CCc3c2ccc(-c2cn(C)c4ncnc(N)c24)c3F)n1
Method in brief: as §1

Measured: log2 fold change

ESYT2 (UniProt H7BXI1)
inactive: alvocidib 0.02 | Tubastatin A 0.038 | [1] -0.02 | defactinib 0.001 | [2] -0.072 | encorafenib 0.053 | [3] -0.1 | alisertib -0.003 | [4] 0.029 | gefitinib -0.006 | lapatinib -0.008 | pictilisib 0.01 | crizotinib -0.039 | [5] 0.089 | duvelisib 0.018 | gandotinib -0.073 | tozasertib 0.063 | doramapimod 0.018 | bafetinib -0.115 | [6] 0.002

ERCC4 (UniProt Q92889)
UniProt Q92889, sequence (Q92889 whole entry, looked up): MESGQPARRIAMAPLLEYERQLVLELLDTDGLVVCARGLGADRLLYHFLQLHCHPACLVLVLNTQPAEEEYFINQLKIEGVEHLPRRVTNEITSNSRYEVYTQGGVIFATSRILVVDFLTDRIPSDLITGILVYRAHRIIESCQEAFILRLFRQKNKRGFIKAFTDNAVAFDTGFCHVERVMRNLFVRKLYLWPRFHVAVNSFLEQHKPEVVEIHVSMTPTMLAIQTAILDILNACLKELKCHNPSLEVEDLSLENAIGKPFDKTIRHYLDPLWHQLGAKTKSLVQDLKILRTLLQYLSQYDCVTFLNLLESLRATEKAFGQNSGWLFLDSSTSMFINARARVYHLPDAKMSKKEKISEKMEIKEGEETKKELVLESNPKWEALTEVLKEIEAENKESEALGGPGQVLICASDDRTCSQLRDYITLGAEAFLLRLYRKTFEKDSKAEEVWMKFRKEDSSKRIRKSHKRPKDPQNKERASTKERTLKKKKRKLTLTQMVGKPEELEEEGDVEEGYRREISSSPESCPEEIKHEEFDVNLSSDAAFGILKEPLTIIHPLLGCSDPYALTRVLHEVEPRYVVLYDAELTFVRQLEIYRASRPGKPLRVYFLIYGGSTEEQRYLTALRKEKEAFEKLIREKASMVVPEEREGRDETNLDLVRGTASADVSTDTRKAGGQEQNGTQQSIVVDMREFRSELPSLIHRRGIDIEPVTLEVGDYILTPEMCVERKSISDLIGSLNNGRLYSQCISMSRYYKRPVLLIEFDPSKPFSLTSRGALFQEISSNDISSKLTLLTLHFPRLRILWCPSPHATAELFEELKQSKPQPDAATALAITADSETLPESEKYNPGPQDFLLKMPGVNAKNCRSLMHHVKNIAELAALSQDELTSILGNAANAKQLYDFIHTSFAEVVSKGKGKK
active: [5] -0.544
inactive: alvocidib -0.268 | Tubastatin A -0.021 | [1] 0.058 | defactinib 0.101 | [2] -0.029 | encorafenib -0.065 | [3] -0.001 | alisertib 0.047 | [4] 0.024 | gefitinib 0.044 | lapatinib -0.023 | pictilisib -0.013 | crizotinib -0.031 | duvelisib 0.003 | gandotinib 0.054 | tozasertib -0.059 | doramapimod 0.087 | bafetinib -0.101 | [6] 0.159

FNBP1L (UniProt Q5T0N5)
UniProt Q5T0N5, sequence (Q5T0N5 whole entry, looked up): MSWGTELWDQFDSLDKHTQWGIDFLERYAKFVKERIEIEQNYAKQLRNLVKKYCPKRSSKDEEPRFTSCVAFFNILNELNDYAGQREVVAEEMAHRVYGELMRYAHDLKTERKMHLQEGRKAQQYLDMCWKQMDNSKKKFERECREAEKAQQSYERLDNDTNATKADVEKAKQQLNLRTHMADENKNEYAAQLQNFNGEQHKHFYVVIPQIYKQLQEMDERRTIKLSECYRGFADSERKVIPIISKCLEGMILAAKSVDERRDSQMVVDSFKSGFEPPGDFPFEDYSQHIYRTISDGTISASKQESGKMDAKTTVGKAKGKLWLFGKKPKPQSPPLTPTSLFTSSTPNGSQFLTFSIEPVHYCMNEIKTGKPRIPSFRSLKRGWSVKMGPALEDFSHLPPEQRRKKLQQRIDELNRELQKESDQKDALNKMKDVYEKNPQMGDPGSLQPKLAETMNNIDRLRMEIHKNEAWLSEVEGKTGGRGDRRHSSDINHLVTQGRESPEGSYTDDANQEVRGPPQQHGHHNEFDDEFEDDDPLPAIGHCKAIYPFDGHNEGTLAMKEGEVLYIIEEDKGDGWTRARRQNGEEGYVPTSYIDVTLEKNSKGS
active: [2] 0.357
inactive: alvocidib 0.04 | Tubastatin A -0.043 | [1] 0.023 | defactinib -0.066 | encorafenib 0.045 | [3] 0.034 | alisertib 0.005 | [4] -0.015 | gefitinib 0.099 | lapatinib 0.005 | pictilisib 0 | crizotinib -0.039 | [5] -0.023 | duvelisib -0.115 | gandotinib 0.002 | tozasertib -0.003 | doramapimod 0.113 | bafetinib -0.089 | [6] -0.026

FTSJ3 (UniProt Q8IY81)
UniProt Q8IY81, sequence (Q8IY81 whole entry, looked up): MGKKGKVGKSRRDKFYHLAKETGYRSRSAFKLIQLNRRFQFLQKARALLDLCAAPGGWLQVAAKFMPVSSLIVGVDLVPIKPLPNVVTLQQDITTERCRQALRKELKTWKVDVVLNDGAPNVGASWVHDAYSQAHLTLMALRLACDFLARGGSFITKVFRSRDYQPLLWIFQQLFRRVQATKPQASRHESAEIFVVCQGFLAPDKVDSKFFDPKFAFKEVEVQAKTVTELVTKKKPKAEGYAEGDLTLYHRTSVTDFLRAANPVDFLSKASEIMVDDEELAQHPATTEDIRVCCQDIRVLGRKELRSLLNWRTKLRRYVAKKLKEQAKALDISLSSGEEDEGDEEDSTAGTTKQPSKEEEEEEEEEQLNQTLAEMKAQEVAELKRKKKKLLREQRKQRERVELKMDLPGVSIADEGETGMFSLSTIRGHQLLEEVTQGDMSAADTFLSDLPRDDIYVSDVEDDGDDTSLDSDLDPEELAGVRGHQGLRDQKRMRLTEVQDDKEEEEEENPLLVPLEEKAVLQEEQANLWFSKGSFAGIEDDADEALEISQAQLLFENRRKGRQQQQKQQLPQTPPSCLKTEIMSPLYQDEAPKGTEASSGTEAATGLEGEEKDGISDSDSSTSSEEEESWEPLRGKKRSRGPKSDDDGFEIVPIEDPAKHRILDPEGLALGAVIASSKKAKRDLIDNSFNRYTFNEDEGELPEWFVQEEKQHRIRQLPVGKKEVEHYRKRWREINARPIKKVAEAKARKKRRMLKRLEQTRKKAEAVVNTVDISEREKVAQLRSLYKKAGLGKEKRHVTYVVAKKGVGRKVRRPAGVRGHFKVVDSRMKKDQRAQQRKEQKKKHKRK
inactive: alvocidib 0.031 | Tubastatin A -0.073 | [1] -0.018 | defactinib 0.026 | [2] 0.007 | encorafenib -0.028 | [3] 0.031 | alisertib 0.005 | [4] -0.036 | gefitinib 0.004 | lapatinib 0.013 | pictilisib 0.023 | crizotinib -0.037 | [5] -0.031 | duvelisib -0.01 | gandotinib -0.019 | tozasertib -0.019 | doramapimod -0.025 | bafetinib 0.013 | [6] 0.031

FAM98A (UniProt Q8NCA5)
UniProt Q8NCA5, sequence (Q8NCA5 whole entry, looked up): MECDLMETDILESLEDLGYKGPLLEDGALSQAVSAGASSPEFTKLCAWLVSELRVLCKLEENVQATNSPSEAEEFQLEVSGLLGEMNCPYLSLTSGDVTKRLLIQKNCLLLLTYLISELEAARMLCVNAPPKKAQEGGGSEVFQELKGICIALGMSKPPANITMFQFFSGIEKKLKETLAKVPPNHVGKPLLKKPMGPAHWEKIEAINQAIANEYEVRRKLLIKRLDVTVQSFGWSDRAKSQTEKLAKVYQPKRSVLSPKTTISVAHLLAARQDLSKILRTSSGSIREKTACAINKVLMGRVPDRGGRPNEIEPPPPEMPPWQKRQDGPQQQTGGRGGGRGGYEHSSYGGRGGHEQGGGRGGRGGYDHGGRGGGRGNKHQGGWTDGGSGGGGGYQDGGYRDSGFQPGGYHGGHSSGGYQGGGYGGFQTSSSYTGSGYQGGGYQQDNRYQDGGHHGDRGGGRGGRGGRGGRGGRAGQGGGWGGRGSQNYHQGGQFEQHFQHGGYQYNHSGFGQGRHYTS
inactive: alvocidib 0.042 | Tubastatin A -0.04 | [1] 0.028 | defactinib 0.01 | [2] 0.086 | encorafenib -0.004 | [3] 0.025 | alisertib -0.028 | [4] -0.014 | gefitinib 0.037 | lapatinib 0.001 | pictilisib -0.024 | crizotinib 0.007 | [5] 0.074 | duvelisib -0.024 | gandotinib -0.059 | tozasertib 0.023 | doramapimod -0.015 | bafetinib 0.012 | [6] 0

FLAD1 (UniProt Q8NFF5)
UniProt Q8NFF5, sequence (Q8NFF5 whole entry, looked up): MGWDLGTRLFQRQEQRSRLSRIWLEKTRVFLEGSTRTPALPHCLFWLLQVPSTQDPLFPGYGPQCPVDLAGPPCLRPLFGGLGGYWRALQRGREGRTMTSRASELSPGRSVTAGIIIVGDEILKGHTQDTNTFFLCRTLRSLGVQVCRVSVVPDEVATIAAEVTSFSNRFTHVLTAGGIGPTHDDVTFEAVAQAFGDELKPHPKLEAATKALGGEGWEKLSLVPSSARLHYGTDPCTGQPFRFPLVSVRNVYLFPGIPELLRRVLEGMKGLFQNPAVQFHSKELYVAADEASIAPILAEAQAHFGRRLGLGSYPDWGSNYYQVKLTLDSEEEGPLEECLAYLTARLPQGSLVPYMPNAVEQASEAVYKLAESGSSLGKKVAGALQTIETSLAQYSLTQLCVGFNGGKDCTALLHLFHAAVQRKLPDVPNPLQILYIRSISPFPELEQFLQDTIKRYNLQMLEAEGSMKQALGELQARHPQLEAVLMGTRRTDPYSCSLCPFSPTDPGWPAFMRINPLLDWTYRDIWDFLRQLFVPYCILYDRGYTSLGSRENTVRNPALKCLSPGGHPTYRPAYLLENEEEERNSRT
inactive: alvocidib 0.035 | Tubastatin A -0.214 | [1] 0.039 | defactinib -0.008 | [2] -0.013 | encorafenib 0.031 | [3] 0.137 | alisertib -0.025 | [4] -0.013 | gefitinib -0.042 | lapatinib 0.007 | pictilisib 0.002 | crizotinib -0.024 | [5] 0.021 | duvelisib 0.05 | gandotinib 0.044 | tozasertib -0.052 | doramapimod -0.02 | bafetinib -0.052 | [6] -0.05

GART (UniProt P22102)
UniProt P22102, sequence (P22102 whole entry, looked up): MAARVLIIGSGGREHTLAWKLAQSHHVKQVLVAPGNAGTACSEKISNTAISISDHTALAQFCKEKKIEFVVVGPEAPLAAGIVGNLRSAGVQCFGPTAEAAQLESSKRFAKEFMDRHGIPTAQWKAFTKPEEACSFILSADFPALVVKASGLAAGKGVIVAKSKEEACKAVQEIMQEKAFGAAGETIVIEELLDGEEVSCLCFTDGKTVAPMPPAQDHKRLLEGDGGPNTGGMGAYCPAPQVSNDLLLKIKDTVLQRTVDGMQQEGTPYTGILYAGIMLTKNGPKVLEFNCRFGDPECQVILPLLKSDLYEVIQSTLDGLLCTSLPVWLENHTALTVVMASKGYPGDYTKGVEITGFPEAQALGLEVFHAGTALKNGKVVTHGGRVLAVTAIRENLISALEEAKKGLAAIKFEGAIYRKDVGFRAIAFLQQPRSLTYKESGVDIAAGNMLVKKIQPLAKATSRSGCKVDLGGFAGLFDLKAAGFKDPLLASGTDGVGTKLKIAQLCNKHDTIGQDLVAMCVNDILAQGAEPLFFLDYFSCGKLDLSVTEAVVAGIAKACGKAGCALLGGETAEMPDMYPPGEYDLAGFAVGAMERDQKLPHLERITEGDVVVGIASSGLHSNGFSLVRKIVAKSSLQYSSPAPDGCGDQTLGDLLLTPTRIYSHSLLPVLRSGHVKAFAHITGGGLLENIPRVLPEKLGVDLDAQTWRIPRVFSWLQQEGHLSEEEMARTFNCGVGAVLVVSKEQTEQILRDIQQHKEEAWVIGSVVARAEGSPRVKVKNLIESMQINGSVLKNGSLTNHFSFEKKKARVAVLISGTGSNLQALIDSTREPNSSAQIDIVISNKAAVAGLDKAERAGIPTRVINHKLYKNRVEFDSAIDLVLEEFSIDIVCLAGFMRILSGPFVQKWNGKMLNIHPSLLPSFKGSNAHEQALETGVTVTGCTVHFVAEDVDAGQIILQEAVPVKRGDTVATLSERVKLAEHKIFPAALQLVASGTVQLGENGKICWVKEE
inactive: alvocidib 0.021 | Tubastatin A -0.073 | [1] 0.002 | defactinib -0.024 | [2] 0.021 | encorafenib -0.027 | [3] 0.08 | alisertib 0.008 | [4] -0.004 | gefitinib -0.017 | lapatinib -0.008 | pictilisib -0.024 | crizotinib -0.017 | [5] 0.062 | duvelisib -0.014 | gandotinib -0.052 | tozasertib -0.004 | doramapimod 0 | bafetinib -0.001 | [6] -0.026

ESRRA (UniProt P11474)
UniProt P11474, sequence (P11474 whole entry, looked up): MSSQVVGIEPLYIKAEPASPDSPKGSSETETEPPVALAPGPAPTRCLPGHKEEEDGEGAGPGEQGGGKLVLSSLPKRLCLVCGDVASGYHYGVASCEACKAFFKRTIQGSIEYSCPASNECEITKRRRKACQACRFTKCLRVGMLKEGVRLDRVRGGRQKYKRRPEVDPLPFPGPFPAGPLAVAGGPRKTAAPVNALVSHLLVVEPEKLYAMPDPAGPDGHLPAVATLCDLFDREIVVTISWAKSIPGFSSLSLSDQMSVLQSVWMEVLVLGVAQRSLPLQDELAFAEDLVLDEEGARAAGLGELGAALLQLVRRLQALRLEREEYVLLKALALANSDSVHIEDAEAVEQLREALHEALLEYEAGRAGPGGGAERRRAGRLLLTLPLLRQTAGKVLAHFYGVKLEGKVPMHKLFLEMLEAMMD
inactive: alvocidib 0.167 | Tubastatin A -0.169 | [1] 0.033 | defactinib -0.086 | [2] -0.04 | encorafenib 0.048 | [3] -0.072 | alisertib -0.045 | [4] -0.029 | gefitinib 0.07 | lapatinib 0.026 | pictilisib -0.049 | crizotinib -0.025 | duvelisib 0.088 | gandotinib -0.115 | tozasertib 0.088 | doramapimod -0.028 | bafetinib 0.052 | [6] -0.149
active: [5] 0.444
